Experimental data taken from the supplement of paper PMC12067093, “Discovery and optimisation of a covalent ligand for TRIM25 and its application to targeted protein ubiquitination” (Chemical Science, 2025).
Of roughly 21,000 targets only a part is listed; those with the largest changes were picked by preference.

Compound: Cc1cc(ccc1-c1ccccc1)C(=O)N1CCCN(CC1)C(=O)CCl [compound 10]
Test: probe-labelled cysteine peptide fold change vs DMSO (competition) (log2 fold change); higher = less target engagement (more negative = stronger competition)
Details: THP-1, incubation time: 4 h
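Also: competitive profiling in live THP-1 cells: cysteine peptides tagged with an iodoacetamide desthiobiotin (IA-DTB) probe, intensity after compound treatment relative to DMSO-treated cells.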

Target	probe-labelled cysteine peptide fold change (10 µM)	probe-labelled cysteine peptide fold change (50 µM)
PARP14_Q460N5_509_VTQHLCLK (UniProt Q460N5)	0.0914	0.48
NT5DC1_Q5TFE4_139_YYFYDNYFDLPGALLCAR (UniProt Q5TFE4)	1.21	1.46
NUBP1_P53384_8_MEEVPHDCPGADSAQAGR (UniProt P53384)	1.37	1.35
MYO6_Q9UM54_790_RVNHWLTCSR (UniProt Q9UM54)	0.104	0.475
PA2G4_Q9UQ80_85_GIAFPTSISVNNCVCHFSPLK (UniProt Q9UQ80)	0.203	-0.024
OAT_P04181_93_YFDFLSSYSAVNQGHCHPK (UniProt P04181)	0.0237	0.0378
NECTIN2_Q92692_238_ADGVTVTCK (UniProt Q92692)	-0.148	-0.394
NFS1_Q9Y697_353_HHYPGCINLSFAYVEGESLLMALK (UniProt Q9Y697)	0.466	0.42
PALD1_Q9ULE6_382_AITACAELHDLK (UniProt Q9ULE6)	-0.02	-0.092
NUMA1_Q14980_961_QFCSTQAALQAMER (UniProt Q14980)	-0.0783	-1.25
OSTC_Q9NRP0_14_VPFLVLECPNLK (UniProt Q9NRP0)	0.025	-0.0744
NSDHL_Q15738_86_FFLGDLCSR (UniProt Q15738)	-0.104	0.0788
P4HB_P07237_397_KNVFVEFYAPWCGHCK (UniProt P07237)	-0.644	-2.76
PAK2_Q13177_352_ECLQALEFLHANQVIHR (UniProt Q13177)	0.441	0.0289
PAICS_P22234_266_SESQCR (UniProt P22234)	0.613	1.39
NACC2_Q96BF6_393_NTLANSCGTGIR<|>NACC1_Q96RE7_416_NTLANSCGTGIR (UniProt Q96RE7+Q96BF6)	-0.485	0.031
NFX1_Q12986_295_STCDSENLAVINK (UniProt Q12986)	0.0638	-0.0574

Target	probe-labelled cysteine peptide fold change (10 µM)	probe-labelled cysteine peptide fold change (50 µM)
NRAS_P01111_51_KQVVIDGETCLLDILDTAGQEEYSAMRDQYMR<|>HRAS_P01112_51_KQVVIDGETCLLDILDTAGQEEYSAMRDQYMR (UniProt P01112+P01111)	-0.209	-0.642
PARK7_Q99497_53_DVVICPDASLEDAK (UniProt Q99497)	-0.432	0.291
MYO6_Q9UM54_321_MCTAMK (UniProt Q9UM54)	0.00117	-0.218
PALD1_Q9ULE6_65_VAPVVITYNCK (UniProt Q9ULE6)	0.106	-0.15
P3H1_Q32P28_568_LDTPLYFSYSHLVCR (UniProt Q32P28)	-0.35	0.386
NT5C3B_Q969T7_73_IISEECR (UniProt Q969T7)	-0.00671	0.268
MYO9B_Q13459_1876_ITTCVEMLIK (UniProt Q13459)	0.0944	-0.0605
NOTCH2_Q04721_427_GADCTEDVDECAMANSNPCEHAGK (UniProt Q04721)	0.149	0.115
NOL9_Q5SY16_637_TVNCLLVGAIAIPHCVLK (UniProt Q5SY16)	-0.0765	-0.381
P4HB_P07237_53_YLLVEFYAPWCGHCK (UniProt P07237)	-1.15	-1.6
NR2F6_P10588_316_AIALFTPDACGLSDPAHVESLQEK (UniProt P10588)	-0.711	-1.1
P4HTM_Q9NXG6_156_PLLFEIPGFLTDEECR (UniProt Q9NXG6)	0.372	0.492
NOMO3_P69849_565_ISIMHEDWCWK<|>NOMO1_Q15155_565_ISIMHEDWCWK<|>NOMO2_Q5JPE7_565_ISIMHEDWCWK (UniProt Q5JPE7+Q15155+P69849)	0.0786	0.28
NIPSNAP3A_Q9UFN0_135_QESEITYLVPWCK (UniProt Q9UFN0)	0.151	0.389
NUP205_Q92621_698_CEEYPLTR (UniProt Q92621)	0.0608	-0.00172
NOP2_P46087_463_VLLDAPCSGTGVISK (UniProt P46087)	-0.0187	0.0458
NFKB1_P19838_61_YVCEGPSHGGLPGASSEK (UniProt P19838)	0.0894	-0.824
